Bioassay records (PubChem BioAssay)
HSD17B inhib – qHTS Assay for Inhibitors of HSD17B4, hydroxysteroid (17-beta) dehydrogenase 4 | 7.6% of 75,000 active | 3-hydroxyacyl-CoA dehydrogenase type-2 (Homo sapiens), Q99714 | Potency, µM (doses to about 57.1 µM), inactives show at the highest dose activity change, negative = inhibition, actives largely listed as inhibitors | AID 893, 2007 | recombinant HSD17B10, NADH fluorescence kinetic;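 also: the protocol describes HADH2 (HSD17B10) and not the HSD17B4 of the title; potency is read from the fitted curve at half-maximal effect; % is scaled to controls: 0 for no effect and ±100 for the full control effect; nearly all actives have a fitted effect of over 70% in size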
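Enzyme plus compound, 15 min room temperature; substrate mix added (NAD+ 1 mM, beta-hydroxybutyryl-CoA 90 uM final); plates read kinetically for NADH fluorescence. HADH2 was His-tagged, E. coli-derived, 20 nM.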
CRE-bla Fsk – Cell signaling CRE-BLA (Fsk stim); CHO CRE-bla reporter (cAMP response element driving beta-lactamase), forskolin EC10, beta-lactamase ratio; Potency, µM (doses to about 38.2 µM), without a hit: at the highest dose activity change, negative = inhibition, usual class: activators; 2.5% of 71,000 active; AID 662, 2007; active = well fitted activation curve with a large enough effect in the signal ratio, with a control signal flat, not every such curve was filed as active; inconclusive = small, poorly fitted or top-dose-only effect, or effect the other way, or a change in a side signal; the % refers to the signal ratio; also: potency is read from the fitted curve at half-maximal effect; % of control where 0% means no effect
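AC50 values, positive or negative, reflect shifts in EC10 NKH 477-induced CRE-bla reporter activity in CHO cells. Incubation lasted 3 h at 37 °C before CCF4 substrate (2 h, room temperature) and ratiometric 460/530 nm reading.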
AID923 – qHTS Assay for Allosteric/Competitive Inhibitors of Caspase-1: Spectroscopic Profiling in AFC Spectral Region; compound fluorescence, AFC spectral region (405/520 nm); AID 923, 2007; Potency, µM (highest dose often 57.5 µM), for the others: top-dose fluorescence increase, usual class: activators; 1.1% of 75,000 active; also: potency is read from the fitted curve at half-maximal effect; 0% is about no effect
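Baseline compound fluorescence (AFC region, 405 nm ex/520 nm em) taken from the intercept of kinetic reads with 50 nM caspase-1 and 5 uM Ac-WEHD-AFC; normalized to an on-plate AFC standard curve; compounds titrated up to 57 uM.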
HADH2 inh – qHTS Assay for Inhibitors of HADH2 (Hydroxyacyl-Coenzyme A Dehydrogenase, Type II) | 3-hydroxyacyl-CoA dehydrogenase type-2 (Homo sapiens), Q99714 | recombinant HADH2, NADH fluorescence, beta-hydroxybutyryl-CoA | Potency, µM (top dose mostly 57.1 µM), for inactives: at the highest dose activity change, negative = inhibition, usual class: inhibitors | 3.4% of 73,000 active; also: potency is read from the fitted curve at half-maximal effect; % is scaled to controls: 0 for no effect and ±100 for the full control effect; nearly all actives have a fitted effect of over 60% in size
Target sequence (Q99714 whole entry, looked up, one chain of several): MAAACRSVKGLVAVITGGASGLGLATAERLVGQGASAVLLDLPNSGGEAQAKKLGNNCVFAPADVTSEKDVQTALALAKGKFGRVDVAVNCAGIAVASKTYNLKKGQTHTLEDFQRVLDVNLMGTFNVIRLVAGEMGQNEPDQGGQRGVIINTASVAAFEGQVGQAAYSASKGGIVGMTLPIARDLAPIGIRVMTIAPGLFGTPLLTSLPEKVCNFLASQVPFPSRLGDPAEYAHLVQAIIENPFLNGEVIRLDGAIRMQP
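NADH fluorescence (ex 360/em 450 nm) read every 30 s for 4 min; activity taken as last-minus-first time point difference. Enzyme 20 nM, NAD+ 1 mM, beta-hydroxybutyryl-CoA 90 uM, pH 9.0 Tris buffer.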
A350 fluor – qHTS Assay for Spectroscopic Profiling in A350 Spectral Region; max dye-equivalent concentration, M; AID 590, 2007; Compound autofluorescence, 340/450 nm, Alexa 350 dye-equivalents; hits give high values; 11% of 59,000 active; in the data active = max dye-equivalent concentration above about 10 nM; inconclusive = mostly about 1.1 nM to 9.6 nM
4MU fluor – qHTS Assay for Spectroscopic Profiling in 4-MU Spectral Region | AID 589, 2007 | max dye-equivalent concentration, M | compound autofluorescence, 340/450 nm, 4-MU equivalents; hits give high values | 11% of 59,000 active; in the data active = max dye-equivalent concentration above about 10 nM; inconclusive = mostly about 1.1 nM to 9.6 nM
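Compounds in 100 mM Tris, pH 8.0, sat 15 min at room temperature before fluorescence was read at 340 nm excitation/450 nm emission; a per-plate six-point 4-MU standard curve converted signals to dye-equivalent concentration at each compound concentration.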
An asterisk follows results filed as active; i = inactive; ? = inconclusive; . = no result given; [ ] = remark or other dose. Shown are actives, neighbours in structure and some others; about 14% of the full set was active somewhere. Unless noted, calls follow the shape of the dose curve; as a rule, active = well fitted curve in the direction sought with a large enough effect; inconclusive = small, poorly fitted or top-dose-only effect, or another doubt; inactive = no such curve, though single readings can be large; an effect the other way counts as inactive or inconclusive.

SMILES	HSD17B inhib	CRE-bla Fsk	AID923	HADH2 inh	A350 fluor	4MU fluor
CCCCCc1nc2c(=O)n(C)c3ccccc3c2o1	-12%	17%	0%	-1%	i	i
Cc1nc(N2CCOCC2)c2nc(-c3ccccc3)n(CCN3CCCC3)c2n1	25µM*	11%	-1%	-17%	.	.
COc1ccc(OC)c(Nc2cc(C)nc3nc(C)nn23)c1	0%	?	-2%	10%	.	.
CC(=O)Nc1ccc(OC(=O)c2ccccc2O)cc1	i	.	-2%	.	.	.
Cn1c(NCCO)nc2c(c1=O)C1(CCCCC1)Cc1ccccc1-2	32µM*	?	0%	32µM*	.	.
CC1CC[C@@]2(C(=O)O)CC[C@]3(C)C(=CCC4[C@@]5(C)CCC(O)C(C)(C)C5CC[C@@]43C)C2C1C (some centres undefined)	-6%	.	0%	.	.	.
OC1CCN(c2c3c(nc4cc(-c5cccc(F)c5)nn24)CCCC3)CC1	i	3.2µM*	1%	?	5.6e-08M*	5.4e-08M*
C=CCNc1ncnc2c1cnn2-c1cccc(C)c1	25µM*	?	-1%	-22%	.	.
Cc1oc2c(CN3CCCC3)c(O)ccc2c(=O)c1Oc1ccccc1Br	32µM*	2%	16%	32µM*	4.3e-06M*	3.6e-06M*
CN(C)CCNc1oc(-c2ccccc2F)nc1C#N	32µM*	1%	1%	?	.	.
O=C(Nc1cnc2ccccn2c1=O)c1ccc(F)cc1	-10%	4%	0%	-6%	1.7e-08M*	1.4e-08M*
CC(C(=O)NCc1ccccc1)N(CCN1CCOCC1)C(=O)c1snc(C(N)=O)c1N (centres undefined)	?	5%	4%	-17%	1.1e-07M*	1.2e-07M*
Cc1cc(C)c2c(CC(=O)N(CCC#N)Cc3cccnc3)coc2c1	1%	0%	-1%	5%	i	i
NC(=O)c1nsc(C(=O)N(CC(=O)NCc2ccc3c(c2)OCO3)C2CCCC2)c1N	?	-8%	4%	-12%	8e-08M*	9.5e-08M*
O=C1CC(c2ccc(F)cc2)Cc2nc(NCc3ccco3)ncc21 (centres undefined)	1%	4%	-2%	-5%	i	i
COc1ccc2[nH]c(=O)c(CN(C(=O)c3ccccn3)C3CCCCC3)cc2c1	?	?	0%	?	2.3e-07M*	1.8e-07M*
CCOC(=O)c1c(-c2ccc(C)o2)csc1NC(=O)COC(=O)c1cccs1	-25%	18%	0%	?	i	i
CC1CN2C(CCC(C)C2c2ccc(Br)cc2)C(=O)O1 (centres undefined)	2%[11.4 µM]	.	2%[11.5 µM]	9%[11.4 µM]	.	.
Cc1cc(C)c(S(=O)(=O)N(C)CC(=O)NC2CCCC2)c(C)c1	-3%	-2%	-1%	18%	?	?
CC(C)[C@@H](CC(=O)N[C@@H]1CCCC[C@H]1C(=O)N[C@H](CC(=O)N[C@@H](CCC(=O)O)CC(=O)O)Cc1c[nH]c2ccccc12)NC(=O)C[C@H](CO)NC(=O)[C@@H]1CCCC[C@H]1N	.	-7%	.	-18%	.	.
COc1ccc(OC)c(NC(=O)c2cc3sccc3n2C)c1	2%	11%	2%	-26%	?	?
Cc1ncoc1C(=O)Nc1cccc(Cl)c1	-7%	8%	1%	?	i	i
COc1ccc2[nH]cc(CCNc3ccnc(-c4ccccc4C(F)(F)F)n3)c2c1	10%	1%	-1%	10%	i	i
Cc1sc2nc3c4ccccc4c(NCc4ccco4)nn3c(=O)c2c1C	25µM*	?	15%	?	1.5e-07M*	1.2e-07M*
CCCCCCNC(=O)c1c(N)n(/N=C/c2ccco2)c2nc3ccccc3nc12	-13%	?	8%	2%	3.2e-08M*	2.7e-08M*
SMILES	HSD17B inhib	CRE-bla Fsk	AID923	HADH2 inh	A350 fluor	4MU fluor
CC(=O)N1CCC2(CC1)CCN(C(=O)Nc1cccc(C#N)c1)CC2	0%	-1%	-1%	7%	i	i
CCOC(=O)c1c(NC(=O)CN2CCOCC2)sc2c1CCCC2=O	-3%	?	0%	-18%	.	.
NC/C=C\C(=O)O	-8%	1%	2%	-9%	i	i
Cc1ccc(CC(NC(=O)c2ccccc2)C(=O)N2CCCC2C(=O)O)cc1 (centres undefined)	-7%	0%	0%	-15%	i	i
CCCC[C@@H]1C[C@H]1C(NC(=O)c1cccs1)c1ccc(C(F)(F)F)cc1 (some centres undefined)	5%	28%	-1%	-2%	.	.
Cc1ccc2cc(CN(Cc3cccs3)C(=O)c3ccco3)c3nnnn3c2c1C	-3%	3.2µM*	5%	-16%	i	i
Cc1nc2sc(C#N)c(N)c2c2c1CCCC2	.	.	.	.	4.1e-07M*	3.7e-07M*
CC1(C)C=Cc2cc3ccc(=O)oc3cc2O1	32µM*	.	3%	.	.	.
COc1ccc(Oc2ncc3nc(C)c(=O)n(C[C@H]4CCCO4)c3n2)cc1	-8%	?	1%	-4%	i	i
Cc1ccc2c(COC(=O)c3n[nH]c4ccccc34)cc(=O)oc2c1	32µM*	?	1%	29%	i	i
COc1ccccc1C(=O)n1nc(-c2ccccc2)nc1NCc1ccco1	30%	-17%	0%	1%	i	i
CC(C)(C)Nc1nc(SCc2ccccc2)nc(N2CCOCC2)n1	-13%	2.5µM*	1%	12%	i	i
O=C(O)/C=C\C(=O)Nc1ccccn1	10%[11.4 µM]	13%[7.6 µM]	-1%[11.5 µM]	7%[11.4 µM]	i	i
CCOC(=O)C1=C(N)Oc2ccc(Br)cc2[C@@H]1[C@@H](C#N)C(=O)OCC	?	2%	0%	12%	.	.
CCOC(=O)c1sc(NC(=O)CN2CCCC2)c(C(=O)OCC)c1C	?	8%	3%	-3%	2.5e-07M*	2.8e-07M*
